Test results taken from PubChem BioAssay (NCI).
Values joined by “and” are separate entries in the source; they are usually repeats but may differ in a detail not shown here. Identical values can stand only once. The panel holds about 83,000 compounds, 20% with a hit somewhere; the sample as a whole holds those more often.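 Each cell line was grown in a 96-well plate and treated with one concentration of compound for 48 hours. Values below 10 were considered active.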 Values without a mark were called inactive. Active and inactive are the calls of the source.

Test system: MDA-MB-468 breast
Assay: NCI-60 one-dose screen, 48 h (100 = growth as untreated, 0 = no growth, -100 = all killed)
Details: 10 µM unless noted

| SMILES | growth |
| --- | --- |
| O=C1/C(=C/c2cc(F)cc(F)c2)Cc2cc3c(cc21)OCO3 | 8.61% (active) |
| Cc1ccc(NC(=O)c2sc3nc(C)c(Br)c(C)c3c2N)cc1 | 66.6% |
| Cc1cc(C(=O)Nc2ncnc3nc[nH]c23)no1 | 96.4% |
| O=C1CC2C=CCN2C=C1NC(=O)c1ccccc1 (stereo not given) | 98.9% |
| S=C(S)N1CCCC1 | 111% |
| N#Cc1ccc(O)c(C2=NCC(Cc3ccccc3)O2)c1 (stereo not given) | 33.5% |
| O=C1C(Cl)=C(NCCCN(CCCNC2=C(Cl)C(=O)c3ccccc3C2=O)C2=C(Cl)C(=O)c3ccccc3C2=O)C(=O)c2ccccc21 | -7.83% (active) |
| CC1(C)CC2(C)OC2C2(C1)N=NC(=Nc1ccccc1)O2 (stereo not given) | -15.6% (active) |
| CCOC(=O)c1cc(C(=O)c2cc(OC)c(OC)c(OC)c2)n2ncccc12 | -11.5% (active) |
| COc1cccc(C(c2cc3c(cc2O)OCO3)N2CCOCC2)c1OC (stereo not given) | 90.6% |
| COC1=CC(=O)C(OC)=C(O)C1=O | 91.8% |
| O=C(Nc1ccc(Br)cc1)Nc1ccccc1Cl | 69.2% |
| COc1nc2c(c(=O)n1C)CN(c1ccccc1)C(=O)CN2C | 4.41% [100 µM] (active) |
| COc1ccccc1-n1cc(C#N)c(N)c1C(=O)c1ccc(C)cc1 | 46.2% |
| COc1ccc(-c2cc(-c3ccc(Cl)cc3)nc(SCCCCCCC(=O)NO)n2)cc1OC | 55.2% |
| Cc1cc(Cc2cc(C)c(O)c(C)c2)cc(C)c1O | -0.94% (active) |
| CC/C=C\C[C@H](F)C/C=C1/C(=O)C=C[C@@H]1C/C=C\CCCC(=O)OC | 17.9% |
| CNCc1cccc2c1OCCOCCOCCN(C)S(=O)(=O)c1ccc(cc1)-c1cnc(N)c(n1)C(=O)N2 | 68.5% |
| CSc1nc2nc3c(c(-c4ccc(C)cc4)c2c(=O)[nH]1)CN(C)C/C3=C\c1ccc(C)cc1 | 74.7% |
| CCc1ccccc1-n1c(-c2ccc(OC)cc2)cc(-c2ccc(OC)cc2)c(C#N)c1=O | 96.9% |

| SMILES | growth |
| --- | --- |
| COc1ccc(CCN(CC(=O)N(CC(N)=O)C2CCC[C@@H]2OCc2ccccc2)C(=O)CN(C(=O)CN(CCc2ccc(Cl)cc2)C(=O)CN(C(=O)CN(C)Cc2ccccc2F)[C@H](C)C2CCCCC2)[C@H](C)C2CCCCC2)cc1OC (stereo not given in full) | 14.7% |
| O=C1C=C(SCCO)C(=O)c2ccccc21 | -42.6% (active) |
| O=C1Nc2c(ccc(Cl)c2Cl)/C1=C/c1ccccn1 | 50.6% |
| O=C(O)c1ccc(NC(=O)c2ccc(-c3cccc([N+](=O)[O-])c3)o2)cc1 | 99.8% |
| CCCCC(CC)OC(=O)C(Br)CC (stereo not given) | 106% |
| COc1cccc(C2C3=C(COC3=O)N(CCO)c3cc(OC)ccc32)c1 (stereo not given) | -13.2% (active) |
| COc1ccc(OC)c(Nc2nnc(-c3ccc(Cl)cc3)o2)c1 | 74.2% |
| COc1cc(OC)c(/C=C/S(=O)(=O)Cc2ccc(OC)c(NCC(=O)O)c2)c(OC)c1 | -4.64% (active) |
| CC(=O)c1cc2c(N)c(C(=O)Nc3ccccn3)sc2nc1C | 57.3% |
| CNCCNc1nc2ccccc2c2c(=O)c3cccc(OC)c3sc12 | 20.9% |
| Cc1nc(-c2ccccc2O)ccc1C(=O)N=Nc1c(O)[nH]c2ccc(Br)cc12 | 90.2% |
| CN1CCN(Cc2ccc(NC(=O)c3cncc(C#Cc4cnc(N)c5ccccc45)c3)cc2C(F)(F)F)CC1 | -80.8% (active) |
| Cc1ncc(-c2ccoc2)c(NC2CCCCCC2)n1 | 105% |
| O=C1/C(=C/c2cccc(F)c2)Cc2ccccc21 | 107% |
| CCCCCCC(C)(O)c1ccccc1 (stereo not given) | 117% |
| CCCCOc1ccc(NC(=O)n2nc(NC(C)=O)c3cc(NC(C)=O)ccc32)cc1 | 111% |
| c1ccc(CNc2c3ccccc3nc3ccccc23)cc1 | 19.4% |
| C=C(CNCCO)[C@@H]1CC[C@]2(CO)CC[C@]3(C)[C@H](CC[C@@H]4[C@@]5(C)CCC(NCCc6ccc(O)cc6)C(C)(C)[C@@H]5CC[C@]43C)[C@@H]12 (stereo not given in full) | -77.3% (active) |
| COc1ccc(/C=C/C(=O)N2CCC(O)CC2)cc1OC1CCCC1 | 114% |
| O=C(/C=C/c1ccc(Cl)s1)c1ccc(Cl)s1 | 88.1% and 79.5% |
